Screening data (PubChem BioAssay)
Shown are actives, neighbours in structure and some others; about 6.5% of the full set was active somewhere.
HCMV antiviral: blocks human cytomegalovirus replication. AID 1259415. activity change, negative = inhibition, % at 57.5 µM. hit rate 4.5% among 410,000. HFF cells, HCMV-luciferase reporter, 72 h; hits give low values; in the data active means activity change below about -60%; inconclusive means no clear call, values can overlap the other calls; inactive means above about -39%
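Compounds were evaluated in HFFs infected with an HCMV luciferase reporter virus (MOI 1 PFU/cell). Luciferase in lysates collected 72 h post infection served as the replication measure.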
FMDV inh: blocks foot and mouth disease virus | FMDV antiviral cell-based qHTS | Potency, µM (doses to about 57.9 µM), hits mostly inhibitors | hit rate 1.2% among 410,000; calls by dose curve; tested in HEK293T cells; further: read-out not given here; nearly all actives have a fitted effect of over 45% in size
VACV mCherry inh: inhibitors of vaccinia virus infection (mCherry reporter signal) | Vaccinia virus mCherry reporter infection, fluorescence | Potency, µM (doses to about 36.5 µM), usual class: inhibitors | hit rate 0.63% among 310,000; calls by dose curve; tested in A549 cells; further: nearly all actives have a fitted effect of over 35% in size
VACV Venus inh: vaccinia inhibition (Venus reporter); hit rate 0.46% among 330,000; Vaccinia virus Venus reporter expression, fluorescence; AID 720580; Potency, µM (titrated, usually from 36.5 µM), most hits filed as inhibitors; calls by dose curve; tested in A549 cells; further: nearly all actives have a fitted effect of over 30% in size
MARV entry inh: blocks Marburg virus binding to or entry into cells | Potency, µM (doses to about 37.8 µM), hits mostly inhibitors | Marburg virus pseudotyped entry inhibition, cell reporter | hit rate 1.8% among 300,000; calls by dose curve; tested in HEK293 cells
LASV entry inh: inhibitors of Lassa virus binding or cell entry; Lassa virus pseudotype entry inhibition, cell reporter; Potency, µM (titrated, usually from 37.9 µM), usual class: inhibitors; hit rate 1.2% among 300,000; AID 540256; calls by dose curve; tested in HEK293 cells; further: nearly all actives have a fitted effect of over 50% in size
Hits are given with their value; n = inactive; u = inconclusive; x = no result given; + = active, no number; [ ] = dose if it differs, or a comment.

SMILES	HCMV antiviral	FMDV inh	VACV mCherry inh	VACV Venus inh	MARV entry inh	LASV entry inh
COc1cc(/C=C(/C#N)c2nc3ccccc3[nH]2)ccc1OCc1ccc(C(=O)O)o1	n	n	n	n	u	n
O=C(NNc1cc(Cl)cc(Cl)c1)c1sccc1Cl	x	x	n	n	x	x
NNC(=O)c1ccc(CSc2cccc3cccnc23)cc1	n	n	n	n	n	n
Cc1nc2ccc(NC(=O)c3nn(CC(C)C)c(=O)c4ccccc34)cc2s1	-62.1	n	u	n	n	n
Cc1cc(/C=C/c2ccc3cc(N(C)C)ccc3[n+]2C)c(C)n1-c1ccccc1	x	14µM	n	n	x	x
C=C1C(=O)[C@]23C[C@H]1CC[C@H]2[C@]1(C)[C@@H](OC(C)=O)CC[C@@](C)(C(=O)O)[C@H]1C[C@@H]3OC(C)=O	n	u	n	n	x	x
O=C(O)[C@H]1CC(=O)N(Cc2cccs2)C1	x	x	x	x	n	x
COc1ccc(-c2cn(-c3ccc(C)c(Cl)c3)c(=S)[nH]2)cc1OC	-66	u	u	n	u	n
C=CCNC(=S)Nc1sc2c(c1C(=O)OCC)CCN(C(=O)OCC)C2	n	n	x	n	u	u
CCOC(=O)c1[nH]c2ccc(OC)cc2c1NC(=S)N1CCN(c2cccc(C)c2C)CC1	n	n	u	u	2.24µM	u
O=C(Nc1ccc(F)cc1F)C1CCN(c2ncccn2)CC1	n	n	n	n	n	n
CNC(=O)c1cc(-c2ccc(F)cc2)cc(-c2ccc(S(=O)(=O)N3CCCC3)cc2)c1N	x	x	x	x	x	8.88µM
COC(=O)[C@@H]1CCCN1Cc1ccc2c(c1)CN(Cc1cccc(Cl)c1)CCO2	x	n	n	n	x	x
COc1ccc(CN2CCN(Cc3ccccc3C(F)(F)F)CC2)c(OC)c1	u	n	n	n	11µM	u
O=C(CCl)N=c1sccn1Cc1ccc(Cl)cc1Cl	-99	u	n	n	u	u
C[C@@H]1NC(=O)/C(=C\c2ccccc2Br)NC1=O	-102	n	n	n	n	u
CCOc1cccc(-c2cc(C(=O)N/N=C/c3ccc(OC)c(CN4CCOCC4)c3)c3ccccc3n2)c1	n	n	n	n	8.2µM	u
CC(C)N=C(NS(=O)(=O)c1ccccc1)C(Cl)(Cl)Cl	-98	n	14µM	11µM	u	u
CCOC(=O)c1cccc(NC(=O)c2ccc3c(c2)nnn3C2CCCC2)c1	n	n	n	n	x	n
COC(=O)c1nnn(-c2cccc(C)c2)c1C(=O)OC	n	n	n	n	n	n
Oc1ccc(Cc2ccc(Cl)cc2)c(O)c1	-62.1	n	u	n	n	n
CN(c1nnc(NC(=O)Nc2ccc(Br)cc2)s1)C1CCCCC1	n	n	n	n	n	n
CCOc1cc(C(=O)OCC(=O)c2c[nH]c3ccccc23)ccc1OCC(=O)N1CCOCC1	n	n	n	n	n	n
COc1ccc(N(C(=O)Nc2ccc(Cl)cc2)C2=NCCC2)cc1	n	x	n	n	n	6.5µM
Cc1[nH]c2ccccc2c1C1(O)C(=O)N(Cc2ccccc2)c2ccc(Br)cc21 (stereo unspecified)	-102.2	n	n	n	u	u
SMILES	HCMV antiviral	FMDV inh	VACV mCherry inh	VACV Venus inh	MARV entry inh	LASV entry inh
CCc1ccc(C(=O)N2CCN(c3ccc(NC(=O)c4ccco4)cc3)CC2)cc1	n	u	n	n	n	u
CCN(c1ccccc1)S(=O)(=O)c1ccc(C(=O)Nc2cccc(NC(C)=O)c2)cc1	n	u	x	x	x	x
CC(c1ccccc1)N1C(=O)c2ccc(C(=O)Nc3ccccc3C(=O)O)cc2C1=O (stereo unspecified)	-80.2	n	x	x	x	x
C/C(=N\NC(=S)NC(C)C)c1ccccc1OC(F)F	-114	n	n	n	n	u
Cc1ccc(CNC(=O)C2CCN(S(=O)(=O)c3c(C)noc3/C=C/c3ccco3)CC2)cc1	n	n	n	n	n	x
COC(=O)c1ccc(CCc2cc(O)c(Br)cc2O)cc1	n	n	n	n	n	n
COc1ccc(S(=O)(=O)NCc2ccco2)c2ccccc12	-66	x	n	n	n	n
COc1cc(/C=N/OCC(=O)Nc2ccc(OC(F)F)cc2)ccc1OCc1ccccc1	n	n	n	n	7.1µM	u
Cc1ccc(NC(=O)CSc2nc(=O)n(CCN3CCOCC3)c3c2CCC3)c(C)c1	n	n	n[7.34 µM]	n[7.34 µM]	x	n
CN(NC(=O)C(=O)NCc1ccco1)C(=O)NC1CCCCC1	n	x	x	x	x	x
CN1CCCC(CNC(=O)c2cnn(-c3nccc(-c4cccs4)n3)c2C2CC2)C1 (stereo unspecified)	x	n	n	n	x	x
CCOC(=O)C1=CC[C@@H](c2ccccc2)C(C#N)(C#N)[C@H]1/C=C/c1ccccc1	n	x	x	x	x	x
CCC(=NCCO)c1c(O)n(C2CCCCC2)c(=O)[nH]c1=O	n	n	n	n	n	n
C[C@H]1CN([C@@H](C)CO)C(=O)c2cccc(NC(=O)C3CC3)c2O[C@H]1CN(C)Cc1ccc(C(F)(F)F)cc1	-88	n	n	n	x	x
COc1cc(=O)n2c(c1C(=O)NCc1ccc3c(c1)OCO3)CCN(C(=O)c1cccc(F)c1)CC2	x	n	n	n	x	x
CC(C)NC(=O)C1(C)CCN1C(=O)Cc1ccc(-c2ccccc2)cc1 (stereo unspecified)	n	n	n	n	x	x
COC(=O)C1=C(C(=O)OC)C2OC1c1cc3ccccc3cc12	n	28µM	n	u	u	n
OC1(c2cccnc2)CCN(Cc2ccc3c(c2)CN(Cc2cc(F)ccc2F)CCO3)CC1	x	n	n	n	x	x
CC(C)(C)c1ccc(-n2nc(C#N)c(Cl)cc2=O)cc1	-100.5	12.6µM	u	10µM	u	u
C/C(N)=C(/C#N)C(=O)CSc1nnc(COc2ccccc2Cl)o1	n	n	7.94µM	u	n	n
O=C(NCc1cccnc1)O[C@H]1CC[C@@]23CCCN2C(=O)CCC[C@H]3[C@H]1Cc1ccccc1	n	x	x	x	x	x
CCCCCCC[C@@H](C/C=C/CCC(=O)N(C)C/C(=C/Cl)C/C(=C\C(=O)N1CC(OC)=CC1=O)OC)OC	u	u	10µM	u	x	x
C=CCNC(=O)/C(C#N)=C\c1cc(Cl)c(O)c(OCC)c1	n	n	n	n	n	n
Cc1cnc(C)c(-c2cccc3c2OC(CNC(=O)C[C@@H]2C[C@@H](C)NC(=S)N2)C3)n1 (stereo partly specified)	x	n	n	n	x	x
C(=C\c1nc2ccccc2s1)/c1ccc2c(c1)OCO2	x	x	u	n	x	x
SMILES	HCMV antiviral	FMDV inh	VACV mCherry inh	VACV Venus inh	MARV entry inh	LASV entry inh
CC(C)CCOc1ccc(-c2c(=O)n(OCc3ccc([N+](=O)[O-])cc3)c3ccccc3[n+]2[O-])cc1	-69.0	n	x	x	n	n
COc1cccc(CSc2nc3sc(C)c(C)c3c(=O)n2Cc2ccco2)c1	n	n	x	x	15µM	u
CC[N@+]1(C)CCC[C@H](OC(=O)C(O)(c2ccccc2)c2ccccc2)C1	x	x	x	x	n	x
COc1ccc(C=CC2=CC3(C)CC2(C)C(c2ccc(OC)cc2)CC3=O)cc1 (stereo unspecified)	x	x	x	x	n	x
Cc1cc(C)n(CCc2nc(-c3cccs3)cs2)n1	n	n	x	n	n	n
Cc1noc(/C=C/c2ccco2)c1S(=O)(=O)N1CCC(C(=O)NCc2ccco2)CC1	-73.1	n	x	x	n	n
O=C(N/N=C/c1ccc([N+](=O)[O-])o1)C(O)c1ccccc1 (stereo unspecified)	-60	n	x	x	x	x
CCCCc1nn2c(=O)cc(COC(=O)c3ccccc3NC(=O)C3CCCCC3)nc2s1	n	n	n	n	x	n
CNS(=O)(=O)c1ccc(NC(=O)Nc2cccc(F)c2)cc1	-101.5	n	n	n	n	n
